The values below come from PubChem BioAssay (NCI).

What all share (assay): NCI-60 one-dose screen, 48 h (100 = growth as untreated, 0 = no growth, -100 = all killed)
Settings in all cases: 10 µM

For assay [1], the system named is HCT-15 colon.
Assay [2] deals with HT29 colon.
The subject of assay [3] is SNB-75 CNS.
Assay [4] has as its system SNB-19 CNS.
Assay [5] relates to U251 CNS.
Assay [6] has as its system PC-3 prostate.
Assay [7] deals with SK-MEL-5 melanoma.
Assay [8] deals with UACC-62 melanoma.
Assay [9] deals with LOX IMVI melanoma.
Assay [10] deals with SK-MEL-28 melanoma.
The test system of assay [11] is SK-MEL-2 melanoma.
The subject of assay [12] is SN12C renal.
Assay [13] concerns UO-31 renal.
Assay [14] relates to ACHN renal.
The subject of assay [15] is CAKI-1 renal.
For assay [16], the system named is A498 renal.
The subject of assay [17] is CCRF-CEM leukemia.
Assay [18] deals with MOLT-4 leukemia.
For assay [19], the system named is EKVX NSCLC.
Assay [20] relates to TK-10 renal.

Compounds without any hit were thinned out: in the full panel of roughly 83,000, 20% have a hit.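 Assay: single dose, 48 h. Readout: percent growth (0 = no net growth; negative = cell death). Active: <10.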 A number with no mark means an inactive call. Calls of active or inactive are those of the source.

Consider `CCCCCCCCCCCCCCCCCBr`, for which the growth in [1] was 102%; in assay [2], 97.5%; in assay [3], 84.3%; in [4], 95.9%; in assay [5], 103%; in assay [6], 92.6%. The growth is 98.9% in assay [7]; 104% in [8]; 101% in [9]; 108% in assay [10]; 108% in [11]; 98.9% in assay [12]. Also, the growth in assay [13] is 91.4%; in [14], 102%; in [15], 97.2%; in assay [16], 64.1%; in [17], 94.4%; in assay [18] it was 96%.

For `COC(=O)[C@]12CC[C@@H](C)[C@H](C)[C@@H]1C1=CC[C@@H]3[C@@]4(C)CC(=O)[C@H](O)[C@@](C)(CO)[C@@H]4C(=O)C[C@@]3(C)[C@]1(C)CC2`, the growth in assay [1] was -15.1% (active); in assay [2] it was -25.6% (active); in [3] it was -0.588% (active); in assay [4] it was 16.6%; in assay [5] it was -43.5% (active); in assay [6] it was -22.3% (active). Further, the growth is -57.2% (active) in [8]; -77.9% (active) in assay [9]; 21.8% in assay [10]; -4.44% (active) in [11]; 3.1% (active) in assay [19]; -75.4% (active) in assay [13]. Besides, the growth in [20] is 22.1%; in assay [14], -51.5% (active); in assay [15] it was -66.4% (active); in assay [16], -11.3% (active); in assay [17] it was -13.7% (active); in assay [18] it was -31.8% (active).

As to `Cc1cc(C#Cc2ccccc2)ccc1-n1c(/C=C/c2cc(O)ccc2O)nc2ccccc2c1=O`, the growth is -33.6% (active) in [1]; 11.8% in [2]; 16.2% in assay [3]; 26.6% in [4]; 5.85% (active) in assay [5]; 3.46% (active) in assay [6]. For the same compound, the growth is -55.6% (active) in [8]; -80.6% (active) in [9]; -45.3% (active) in assay [10]; -12.9% (active) in assay [11]; -7.48% (active) in assay [19]; -5.43% (active) in assay [12]. Besides, the growth in assay [13] is -27.9% (active); in [20], 29.7%; in assay [14], 8.83% (active); in [15] it was -5.93% (active); in [16], 41%; in assay [17], 7.82% (active). The growth in assay [18] is 3.81% (active).

Regarding `COc1ccc2nc(/C=C/c3ccc(N(C)C)cc3)sc2c1`, the growth in assay [1] is 93.8%; in assay [2], 93.3%; in [3] it was 92.3%; in assay [4], 131%; in assay [5], 90.7%; in [6], 98.9%. Further, the growth was 94.7% in [8]; 91.5% in assay [9]; 109% in assay [10]; 101% in [11]; 96.9% in [19]; 91.4% in [12]. The growth in assay [20] is 103%; in [14], 104%; in assay [15], 97.6%; in [16], 71.7%; in assay [17], 82.6%; in assay [18], 77.7%.

In the case of `C=CCN1C(=O)/C(=C\c2ccc3c(c2)CCC3)SC1=S`, the growth in assay [1] is 98.8%; in assay [2], 97.4%; in assay [3], 99.9%; in assay [4], 94.2%; in assay [5], 100%; in assay [6], 107%. Besides, the growth in [7] was 99.6%; in [8], 99.2%; in assay [9], 98.5%; in assay [10], 113%; in assay [11], 94.6%; in [12], 102%. The growth in assay [13] was 85.6%; in assay [14], 97.1%; in [15] it was 97.5%; in assay [16], 98.9%; in assay [17], 103%; in assay [18] it was 85.9%.

For the compound `FC(F)(F)c1ccc(-c2cnc(Cl)nc2NC2CCCCCC2)cc1`, the growth in [1] was 75.7%; in assay [2] it was 19.1%; in [3], 49.9%; in assay [4], 31.2%; in assay [6] it was 1.08% (active); in [7], -8.26% (active). For the same compound, the growth in [8] was 16.2%; in assay [9] it was 27.9%; in [10] it was 37.6%; in assay [11], -4.24% (active); in assay [12] it was 18.2%; in assay [13], 23.5%. In addition, the growth in [20] was 32.1%; in assay [14] it was 5.68% (active); in assay [15], 67.5%; in [16] it was 89.9%; in assay [17] it was 26.3%; in [18] it was 85.1%.

In the case of `CCN(Cc1ccccc1)C1CCN(Cc2cc(Br)ccc2O)CC1`, the growth in [1] is 50.1%; in assay [2], 13.3%; in assay [3], 49.2%; in assay [4] it was 65.7%; in assay [6], 45.7%; in assay [7] it was 32.1%. Besides, the growth in assay [8] was 51.7%; in assay [9], 54.9%; in [10] it was 76.1%; in assay [11], 69.7%; in [12], 44.8%; in assay [13], 23.5%. Further, the growth in [20] is 52.1%; in assay [14], 45.1%; in assay [15] it was 44.7%; in assay [16] it was 66.2%; in assay [17], 43.5%; in [18], 61.2%.

As to `Nc1ccc2c(c1)Cc1cc(N)c(Cl)cc1-2`, the growth in assay [1] is 100%; in assay [2], 101%; in assay [3] it was 86.7%; in [4], 92.9%; in [6], 95.7%; in [7] it was 93.9%. The growth in assay [8] is 83.9%; in assay [9] it was 104%; in assay [10] it was 103%; in assay [11] it was 102%; in assay [19], 57.2%; in assay [12] it was 89.8%. The growth is 52.6% in [13]; 115% in assay [20]; 98.5% in assay [14]; 94.1% in assay [15]; 118% in [16]; 79.8% in assay [17].

With `O=C(O)c1cc(C(F)(F)F)cc(C(F)(F)F)c1`, the growth was 104% in assay [1]; 100% in assay [2]; 97.6% in assay [3]; 118% in assay [4]; 97.7% in assay [6]; 109% in assay [7]. For the same compound, the growth in assay [8] was 108%; in assay [9], 99.7%; in assay [10] it was 103%; in [11] it was 97.1%; in assay [19] it was 105%; in assay [12], 104%. Besides, the growth in assay [13] is 77.8%; in assay [20] it was 135%; in assay [14] it was 105%; in [15], 99.6%; in assay [16], 84.4%; in assay [17] it was 102%. The growth in assay [18] was 95%.

Consider `N#C/C(=C\N1C(=O)/C(=C/c2cccc([N+](=O)[O-])c2)SC1=S)c1nc2ccccc2s1`, for which the growth in assay [1] is 95%; in assay [2] it was 90.6%; in [3] it was 82.5%; in [4], 88.8%; in assay [6], 83.5%; in assay [7], 64.6%. Also, the growth was 63.3% in assay [8]; 79.8% in [9]; 92.4% in assay [10]; 73.1% in assay [11]; 81% in [19]; 94.9% in [12]. The growth in [13] is 56.3%; in [20], 120%; in assay [14] it was 81.5%; in assay [15], 85.2%; in [17], 85.9%; in [18] it was 87%.

Consider `Fc1ccc2[nH]c3c(NCCCN4CCOCC4)ncnc3c2c1`, for which the growth in assay [1] is 91.1%; in assay [2], 66.1%; in [3], -0.656% (active); in [4] it was 91.7%; in assay [6], 83%; in [7], 92.2%. The growth is 92.3% in [8]; 69.1% in assay [9]; 104% in assay [10]; 65.7% in assay [11]; 63.8% in [12]; 45.9% in assay [13]. The growth in assay [20] was 12.7%; in [14] it was 23.9%; in assay [15], 25.2%; in [16] it was 130%; in assay [17] it was 74.7%; in [18] it was 83.1%.

As for `COc1ccc(-c2nc(-c3nc4ccc(C)cc4[nH]3)c3ccccn23)cc1`, the growth in [1] is 33.7%; in assay [2], 21.9%; in [3], 66.6%; in assay [4], 55.3%; in assay [6], 25.3%; in assay [7] it was 39.9%. Moreover, the growth in assay [8] was 47%; in assay [9], 46%; in [10], 84.6%; in [11], 47%; in assay [12], 44.9%; in assay [13] it was 14.4%. The growth in assay [20] was 69.4%; in assay [14] it was 55.6%; in assay [15], 46.9%; in assay [16], 19.6%; in assay [17], 18.7%; in [18] it was 40.4%.

Regarding `N#Cc1c(-c2ccccc2)nc(SCC(=O)N2CCOCC2)[nH]c1=O`, the growth in [1] is 103%; in assay [2] it was 106%; in [3], 61.4%; in [4] it was 111%; in assay [6] it was 98.1%; in assay [7] it was 102%. Moreover, the growth in assay [8] is 100%; in assay [9], 91.9%; in assay [10] it was 114%; in assay [11], 107%; in [12] it was 99.1%; in assay [13], 71.9%. The growth was 98.5% in assay [14]; 94.1% in assay [15]; 93.5% in [16]; 95.1% in assay [17]; 83.5% in [18].

In the case of `COc1ccc(C(=O)c2sc3nc(-c4cccs4)ccc3c2N)cc1OC`, the growth was 37.4% in assay [1]; 14% in assay [2]; 52.1% in [3]; 71.7% in assay [4]; 39% in assay [6]; 24.3% in assay [7]. In addition, the growth in assay [8] was 59%; in assay [9] it was 55%; in assay [10], 59.2%; in [11] it was 15.7%; in assay [12] it was 62%; in assay [13], 45.6%. The growth was 49.4% in [20]; 64.7% in assay [14]; 62% in assay [15]; 39.4% in assay [16]; 34.5% in assay [17]; 23.3% in [18].

As to `COC(=O)[C@]12CC[C@@H](C)[C@H](C)[C@@H]1C1=CC[C@@H]3[C@@]4(C)CC(=O)[C@H](O)[C@@]5(C)COC(=C45)C[C@@]3(C)[C@]1(C)CC2`, the growth in assay [1] was -69.7% (active); in assay [2], -61.2% (active); in assay [3], -32.6% (active); in [4], -54.1% (active); in assay [6], -32.3% (active); in assay [7] it was -97.2% (active). The growth in [8] is -75.3% (active); in [9] it was -80.7% (active); in [10], -41.8% (active); in assay [11], -74.1% (active); in assay [19], -55.5% (active); in [13] it was -87.5% (active). Further, the growth was -76.5% (active) in assay [20]; -83.8% (active) in assay [14]; -36.9% (active) in [15]; -84.1% (active) in [16]; -40.1% (active) in assay [17]; -54.9% (active) in [18].

Consider `COc1ccc(C2=NNC(c3sc(Cl)nc3Cl)C2)cc1` (centres undefined), for which the growth was 34.2% in [1]; 85.9% in assay [2]; 101% in assay [3]; 95.6% in assay [4]; 89.6% in assay [6]; 54.6% in assay [7]. In addition, the growth was 96% in assay [8]; 9.86% (active) in [9]; 98.9% in assay [10]; 62.8% in assay [11]; 22.4% in [12]; 85.3% in assay [13]. In addition, the growth in assay [20] was 116%; in [14], 105%; in assay [15] it was 97.4%; in assay [16], 102%; in [17], 17.7%; in assay [18], 7.63% (active).
